KB-3-1 tox – qHTS assay for MDR1-selective chemotherapeutics: Primary screen using the parental adenocarcinoma cell KB-3-1. actives 1.4% (n = 400,000). Potency, µM (top dose mostly 46.1 µM), usual class: cytotoxic. KB-3-1 viability, CellTiter-Glo ATP luminescence, 72 h. AID 1347075, 2019; also: % is scaled to controls: 0 for no effect and ±100 for the full control effect; nearly all actives have a fitted effect of over 60% in size
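Parental KB-3-1 adenocarcinoma cells in phenol-red-free DMEM with 10% FBS were pin-treated with compounds at several concentrations, incubated 72 h at 37 °C, and viability read by CellTiter-Glo luminescence; concentration-effect curves were fitted after normalization.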
SW480 rereplic – A quantitative high throughput screen for small molecules that induce DNA re-replication in SW480 colon adenocarcinoma cells. SW480 DNA re-replication, Hoechst DNA content imaging, 48 h. actives 1.8% (n = 340,000). AID 624297, 2012. Potency, µM (titrated, usually from 46.1 µM), for inactives: at the top dose re-replication activation, usual class: activators; also: % of control where 0% means no effect; nearly all actives have a fitted effect of over 55% in size
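250 cells/well; 23 nL cpd via pin tool; 48 hr, 37 C, 5% CO2; Hoechst 40 min; imager read of total nuclear intensity, ex 405/em 500-530 nm.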
HT1080NT lethal – qHTS for induction of synthetic lethality in tumor cells producing 2HG: qHTS for the HT-1080-NT fibrosarcoma cell line; Potency, µM (highest dose often 46.1 µM), inactives show at the top dose activity, negative = less viability, actives largely listed as cytotoxic; actives 1.6% (n = 360,000); AID 686970, 2013; HT-1080-NT fibrosarcoma viability, CellTiter-Glo ATP luminescence, 48 h;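 also: NT is the 2HG producing partner of a matched IDH1 knockdown line; 0% = DMSO-treated cells and -100% = media-only wells without cells; nearly all actives have a fitted effect of over 55% in size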
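750 cells/well, RPMI + 5% FBS; 2 h settle, compound pin-transfer, 48 h at 37 degrees C. CellTiter-Glo 10 min RT, luminescence. Normalized to DMSO and media-only wells.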
MCF10A rereplic – A quantitative high throughput screen for small molecules that induce DNA re-replication in MCF 10a normal breast cells. actives 2.9% (n = 350,000). MCF 10A DNA re-replication, Hoechst nuclear intensity, 48 h. AID 624296, 2012. Potency, µM (titrated, usually from 46.1 µM), for inactives: top-dose activity, positive = re-replication, hits mostly activators; also: % of control where 0% means no effect; nearly all actives have a fitted effect of over 50% in size
KB-V1 cytotox – qHTS assay for MDR1-selective chemotherapeutics: Primary screen using the drug-selected MDR subline cells KB-V1 | KB-V1 MDR cells viability, CellTiter-Glo, 72 h | AID 1347076, 2019 | actives 3.4% (n = 400,000) | Potency, µM (titrated, usually from 46.1 µM), most hits filed as cytotoxic; also: % is scaled to controls: 0 for no effect and ±100 for the full control effect; nearly all actives have a fitted effect of over 60% in size
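Potencies derive from concentration-effect curves fitted to normalized luminescence (CellTiter-Glo) of KB-V1 cells treated for 72 h at 37 degrees C in phenol-red-free DMEM containing 10% FBS.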
HT1080 IDH1KD tx – qHTS for induction of synthetic lethality in tumor cells producing 2HG: qHTS for the HT-1080-IDH1KD cell line | actives 2% (n = 360,000) | Potency, µM (titrated, usually from 46.1 µM), without a hit: at the top dose activity, negative = toxicity, actives largely listed as cytotoxic | HT-1080 IDH1 knockdown viability, ATP luminescence, 48 h;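 also: 0% = DMSO wells and -100% = cell-free medium wells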
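Using the IDH1-knockdown HT-1080 line run in the same batch and compound series as the NT line, viability after 48 h at 37 °C was determined by CellTiter-Glo luminescence and expressed as % activity.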
* = called active by the depositor; i = inactive; ? = inconclusive; · = no result given; ! = not active in a repeat; [ ] = remark or other dose. Only some compounds are listed: those with a hit (about 7.9% of all), similar ones and a draw of the others. Calls follow the shape of the dose curve; as a rule, active = well fitted curve in the direction sought with a large enough effect; inconclusive = small, poorly fitted or top-dose-only effect, or another doubt; inactive = no such curve, though single readings can be large; an effect the other way counts as inactive or inconclusive. Potency is read from the fitted curve at half-maximal effect.

SMILES | KB-3-1 tox | SW480 rereplic | HT1080NT lethal | MCF10A rereplic | KB-V1 cytotox | HT1080 IDH1KD tx
CN(CC(=O)Nc1cccc(F)c1)C(=O)c1ccc(N2CCCCC2)c([N+](=O)[O-])c1 | i | 2% | ? | ? | ? | -4%
Cc1cccn2c(=O)c3cc(C(=O)NC4CCCC4)c(=N)n(CCCN4CCOCC4)c3nc12 | i | 1.5µM* | -29% | 99% | i | ?
COc1ccc(C)cc1S(=O)(=O)N(C)CC(=O)NC1CC1 | i | 0% | 2% | -2% | i | 15%
COc1ccc(S(=O)(=O)N(C)C[C@H]2Oc3ccc(NC(=O)c4ccncc4)cc3C(=O)N([C@H](C)CO)C[C@@H]2C)cc1 | i | 112% | -4% | 2% | i | 0%
CC(=O)Nc1cccc(C(=O)Nc2ccccc2N2CCOCC2)c1 | 16µM* | ? | ? | ? | 15µM* | ?
COc1cccc(NC(=O)c2c(C(=O)Nc3ccccc3)sc3nc(C)cc(=O)n23)c1 | i | · | · | · | i | ·
Cc1cc(N2CCN(c3nc4ccccc4s3)CC2)n2ncnc2n1 | 2.6µM* | -13% | ? | 17% | 1µM* | ?
O=C(CCc1nc2ccccc2c(=O)[nH]1)Nc1cc(Cl)ccc1N1CCCC1 | i | -1% | -2% | 1% | 15µM* | 1%
COc1cccc(/C=C2\Sc3ccc(C(=O)NCc4cccnc4)cc3N(C)C2=O)c1 | i | ? | -9% | ? | i | -29%
COC(=O)c1c(NC(=O)/C=C/C(=O)O)sc(C)c1-c1ccc(C)c(C)c1 | ? | ? | ? | 16µM* | i | ?
Cc1ccc(NN2C(=O)C=C(c3ccccc3)C2=O)cc1 | i | 8.2µM* | 23µM* | 8.2µM* | i | 16µM*
COC(=O)c1c(-c2ccc(Cl)cc2)noc1N1CCN(c2ccc(C(C)=O)cc2)CC1 | i | · | · | · | ? | ·
NC(=O)c1ccccc1NC(=O)/C=C/c1cccc(Cl)c1 | i | -15% | -1% | 12% | i | 0%
COc1ccc(Nc2oc(/C=C/c3ccc(OC)c(OC)c3)nc2C#N)cc1 | i | · | · | · | i | ·
CC(=O)c1ccccc1NC(=O)CSCc1nc2sc(C)c(C)c2c(=O)[nH]1 | i | -5% | -6% | 3% | ? | -2%
COc1ccc(-c2ccc3ncnc(NCc4ccc(C)o4)c3c2)cc1OC | i | · | · | · | ? | ·
O=[N+]([O-])c1ccc2nc(NN=Cc3ccc(O)cc3)sc2c1 | i | 21µM* | ? | 9.2µM* | ? | 29µM*
O=C(NC(=S)Nc1ccc(NC(=O)c2cccs2)cc1)c1ccco1 | i | -1% | -16% | 19% | i | -24%
COc1ccc(-n2nnnc2SCC(=O)Nc2cccc(NC(C)=O)c2)cc1OC | i | 1% | 0% | 3% | i | 0%
O=C(N/N=C/c1ccc(-c2ccc([N+](=O)[O-])cc2)o1)C(O)c1ccccc1 (stereo not given) | i | ? | -1% | 22% | i | -1%
COc1ccc(N2CCN(C(CNC(=O)C(=O)NCC(OC)OC)c3ccco3)CC2)cc1 (stereo not given) | i | -12% | 15% | 2% | i | 16%
COc1cc(OC)cc(C(=O)Nc2ccc3c(c2)OCCO3)c1 | 16µM*! | -1% | ? | -1% | 9.2µM*! | ?
COc1cc(NC(=O)N2CCNC2=O)cc(C(=O)Nc2cccc(C(F)(F)F)c2)c1 | 10µM* | 5.2µM* | 4.6µM* | 2.1µM* | i | 5.8µM*
CCn1c(=O)cc(SCC(=O)NCc2ccco2)c2ccccc21 | 26µM* | 21µM* | 7.9µM* | 3.7µM* | ? | 5µM*
CCN(C(=O)CN1C(=O)NC2(CCCc3ccccc32)C1=O)c1ccc(F)cc1 (stereo not given) | i | -2% | -4% | -3% | i | 8%
SMILES | KB-3-1 tox | SW480 rereplic | HT1080NT lethal | MCF10A rereplic | KB-V1 cytotox | HT1080 IDH1KD tx
COc1ccc(OC)c(C2=NOC(C(=O)NCc3cccs3)C2)c1 (stereo not given) | 21µM* | ? | -30% | ? | ? | ?
COc1ccc(Cn2nnnc2C(c2ccccn2)N2CCN(c3cc(Cl)ccc3C)CC2)cc1 (stereo not given) | ? | ? | -21% | 2% | 13µM* | -19%
CCCCC(=O)N(C)c1c(C)nc2ccc(C(=O)NCc3ccccc3OC)cn12 | i | · | 5% | · | i | 7%
CCCc1sc(N/N=C/c2ccccn2)nc1-c1ccc(F)cc1 | ? | -6% | 2.8µM* | 0% | 10µM* | 3.2µM*
CC(=O)OCC1=C(C(=O)O)N2C(=O)[C@@H](NC(=O)Cc3ccccc3)[C@H]2SC1 | i | -6% | -11% | 10% | i | 7%
O=C(Nc1ncn[nH]1)c1ccc(Cl)c(S(=O)(=O)N2CCCCCC2)c1 | i | 1% | -5% | 20% | 21µM* | 4%
Cc1cc2nn(-c3ccc(Cl)cc3)nc2cc1N | i | 23µM* | 1% | 21µM* | i | 2%
Cc1cc(Cl)ccc1OCC(=O)NCc1ccncc1 | i | -3% | 9% | -8% | ? | 10%
CCCN(Cc1cc2cc(C)ccc2[nH]c1=O)C(=O)c1cccc([N+](=O)[O-])c1 | i | 2.3µM* | 0% | 22% | ? | 2%
Cn1c(=O)n(CC(=O)O)c(=O)c2c1nc1n2CCCN1CCc1ccccc1 | i | -2% | -3% | 5% | i | -2%
COc1ccc(OC)c(NC(=S)NCCSc2ccc(C)cc2)c1 | i | 0% | 5% | 0% | 23µM* | 0%
O=C1CC(c2ccccc2)=NN1c1nc(-c2ccccc2)cs1 | i | 0% | 2% | 16µM* | i | 6%
COc1ccc(N/C=C/C(=O)c2sc(-c3ccccc3)nc2C)cc1 | ? | ? | ? | ? | 18µM* | ?
C=CCn1c(SCc2ccc(C(=O)Nc3nccs3)cc2)nnc1-c1ccc(C)c(Cl)c1 | ? | ? | -21% | 10µM* | 5.2µM* | ?
COc1ccc(N2CCN(C(=O)NCc3ccc(C)cc3)CC2)cc1 | 0.52µM* | ? | -26% | ? | 5.8µM* | ?

High-throughput results deposited in PubChem BioAssay by National Center for Advancing Translational Sciences (NCATS).
